{"source": "PubChem BioAssay AID651636", "about": "(Sanford-Burnham Center for Chemical Genomics, 2012)", "note": "Hit rate of the full screen: of about 360,000 compounds, about 3,000 (0.83%) were called active. The entries come from a sample that favours actives as a whole. A number with no mark means an inactive call. Rule as the data show it: active = inhibition above about 38%; inactive = the rest."}
{"molecular_target": "G-protein coupled receptor 183 (Homo sapiens) (UniProt P32249)", "sequence (P32249 whole entry, looked up, the tested form may be a part)": "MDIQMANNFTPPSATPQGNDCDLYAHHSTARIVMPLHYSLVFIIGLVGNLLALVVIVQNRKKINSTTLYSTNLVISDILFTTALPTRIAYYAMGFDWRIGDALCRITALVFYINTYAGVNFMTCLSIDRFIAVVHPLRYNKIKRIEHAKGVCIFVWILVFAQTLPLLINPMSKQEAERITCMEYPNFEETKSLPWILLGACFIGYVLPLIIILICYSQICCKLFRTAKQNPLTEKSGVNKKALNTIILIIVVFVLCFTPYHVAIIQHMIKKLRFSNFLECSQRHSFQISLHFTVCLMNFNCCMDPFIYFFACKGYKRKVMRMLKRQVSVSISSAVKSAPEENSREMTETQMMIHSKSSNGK", "assay": "EBI2 receptor antagonists, beta-arrestin recruitment, primary screen, cell-based, luminescence, 7a,25-OHC stimulation, uHTS (AID 651636);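 also: enzyme fragment complementation signal reports receptor beta-arrestin coupling in cells; 0% = agonist plus DMSO wells and 100% = wells without agonist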", "conditions": "7a,25-OHC stimulated, at 5 µM, stronger effect = higher value"}
{"molecule": "Nc1nc(SCC(=O)N2CCN(S(=O)(=O)c3ccc(Cl)cc3)CC2)n[nH]1", "inhibition": "-6.16%"}
{"molecule": "COc1ccc([C@H]2CC(=O)C=C(/C=C/c3ccc(Cl)cc3)C2)cc1", "inhibition": "44.1% (active)"}
{"molecule": "Cc1cc2nc3n(c2cc1C)CC1CC(C(=O)NCCC(C)C)N(C)C31", "note": "(stereo unspecified)", "inhibition": "6.24%"}
{"molecule": "CCOC(=O)C(C)Oc1cccc2c(=O)n(CC(=O)N3CCc4ccccc43)ccc12", "note": "(stereo unspecified)", "inhibition": "11.2%"}
{"molecule": "Cc1c(C)c2ccc(OCC(=O)N3CCN(c4cccc(Cl)c4)CC3)cc2oc1=O", "inhibition": "11.5%"}
{"molecule": "CN1CCN(c2ccccc2NC(=O)COc2ccc(C3CCCCC3)cc2)CC1", "inhibition": "22.8%"}
{"molecule": "O=C(c1cc2ccccc2s1)N1CCN(c2ccccn2)CC1", "inhibition": "60.8% (active)"}
{"molecule": "COc1ccccc1NC(=O)CSc1nnc(Cc2cccn2C)n1-c1ccc(F)cc1", "inhibition": "9.51%"}
{"molecule": "CC(C)(C)OC(=O)C[C@@H]1C/C=C\\C[C@@H](CC(=O)N[C@@H](CO)Cc2ccccc2)C(=O)N2CCC[C@H]2COC1=O", "inhibition": "1.7%"}
{"molecule": "COc1ccc(-c2cc(NC=O)c3ncc(-c4cccc(C(=O)N(C)C)c4)n3c2)c(OC)c1", "inhibition": "52% (active)"}
{"molecule": "CC(=O)c1cc(-c2ccccc2)n(CCC(=O)NC2CCCCCC2)c1C", "inhibition": "-14.6%"}
{"molecule": "CC1(C(=O)Nc2ccc3c(c2)OCCO3)CCN1C(=O)Cc1cc(F)ccc1F", "note": "(stereo unspecified)", "inhibition": "-9.9%"}
{"molecule": "O=C(Nc1ccc(S(=O)(=O)N2CCCCC2)cc1)C1CCN(C(=O)c2ccc(F)cc2)CC1", "inhibition": "17%"}
{"molecule": "O=C(NCc1ccc(Cl)cc1)c1cc(=O)nc2sc(-c3ccccc3)nn12", "inhibition": "49.6% (active)"}
{"molecule": "CCCCC(=O)N(C)c1c(CC)nc2c(OCc3ccc(S(C)(=O)=O)cc3)cccn12", "inhibition": "-7.39%"}
{"molecule": "OCCC#Cc1ccc(N2C(c3ccsc3)=Cc3ccc(F)cc3C2c2c[nH]c3ccccc23)cc1", "note": "(stereo unspecified)", "inhibition": "10.6%"}
{"molecule": "Cc1ccc(-c2nn(-c3ccccc3)cc2/C=C/C(=O)Nc2cccc(S(N)(=O)=O)c2)cc1", "inhibition": "41.1% (active)"}
{"molecule": "O=C(CN1CCN(c2ccc(Cl)cc2)CC1)c1ccccc1", "inhibition": "2.55%"}
{"molecule": "O=C(CSc1nnnn1C1CCCC1)Nc1ccc2c(c1)OCCO2", "inhibition": "0.834%"}
{"molecule": "C=CCOc1ccc(/C=C/C(=O)OCC(=O)NC2CCCCCC2)cc1", "inhibition": "0.205%"}
{"molecule": "Clc1ccc(-c2cc(C3CCNCC3)[nH]n2)c(Cl)c1", "inhibition": "0.184%"}
{"molecule": "CCCc1cc(=O)oc2cc(OCC(=O)Nc3ccc(CN4CCOCC4)cc3)c(Cl)cc12", "inhibition": "-0.759%"}
{"molecule": "Cc1ccc(S(=O)(=O)N2CC3C(=O)C[C@@H](c4ccccc4Cl)N(S(=O)(=O)c4ccc(C)cc4)C3CC2c2ccccc2)cc1", "note": "(stereo partly specified)", "inhibition": "17%"}
{"molecule": "COc1ccc(NC2CC(=O)N(C)C2=O)cc1", "note": "(stereo unspecified)", "inhibition": "-2.09%"}
{"molecule": "Cc1ccc(N2CC(C(=O)Nc3ccc(S(=O)(=O)N4CCCC4)cc3)CC2=O)cc1C", "note": "(stereo unspecified)", "inhibition": "45.4% (active)"}
{"molecule": "COCCNC(=S)c1ccc(OC)cc1", "inhibition": "-12.7%"}
{"molecule": "COc1ccc(Nc2ncc(C(=O)N3CCN(c4ccccc4OC)CC3)c3ccccc23)cc1", "inhibition": "-13.1%"}
{"molecule": "O=C(Nc1ncc2c(n1)CC(c1ccco1)CC2=O)c1ccc(Cl)cc1", "note": "(stereo unspecified)", "inhibition": "41.8% (active)"}
{"molecule": "c1ccc(CN2CCC(N=C3NN=C(c4ccc5c(c4)OCCO5)CS3)CC2)cc1", "inhibition": "6.66%"}
{"molecule": "Cn1c(=O)cc(SCC(=O)N2CCN(C(=O)c3ccco3)CC2)c2ccccc21", "inhibition": "-7.92%"}
{"molecule": "Cn1c(NC(=O)c2ccco2)c(-c2ccccc2Cl)c(=O)c2ccccc21", "inhibition": "2.45%"}
{"molecule": "CCc1ccc(Nc2ncc3c(n2)CC(c2ccco2)CC3=O)cc1", "note": "(stereo unspecified)", "inhibition": "14.2%"}
{"molecule": "O=C(CN1CCOCC1)Nc1c2c(nc3c1CCC3)CCC2", "inhibition": "7.47%"}
{"molecule": "CC(C)(C)C1CCC(=NNC(=O)c2ccc(Br)o2)CC1", "note": "(stereo unspecified)", "inhibition": "-9.46%"}
{"molecule": "Cc1onc(-c2ccccc2Cl)c1C(=O)N(Cc1ccc(N(C)C)cc1)C(C)C", "inhibition": "1.77%"}
{"molecule": "CCC(=O)Nc1ccccc1C(=O)N1CCN(Cc2ccccc2)CC1", "inhibition": "-10.6%"}
{"molecule": "CCOC(=O)c1cccc(NC(=O)CN(c2ccc(C)cc2)S(=O)(=O)c2c(C)noc2C)c1", "inhibition": "15.3%"}
{"molecule": "COc1cc(C(C)=O)ccc1OC(=O)CN1C(=O)c2ccccc2C1=O", "inhibition": "-7.55%"}
{"molecule": "C=CCNc1nc(N)c(C(=C(C#N)C#N)c2ccccc2)s1", "inhibition": "-6.63%"}
{"molecule": "COc1ccc(Sc2ccc(NC(=O)c3cccc(Cl)c3)cc2C#N)cc1", "inhibition": "19.1%"}
{"molecule": "COc1ccc([C@H]2CC(=O)C=C(c3ccc(OC(F)(F)F)cc3)C2)cc1OC", "inhibition": "31%"}
{"molecule": "CC(=O)c1nn(-c2cccc(Br)c2)cc1C(=O)c1cccc2ccccc12", "inhibition": "12%"}
{"molecule": "CC1CCc2sc3nc(N4CCN(CCO)CC4)n4ncnc4c3c2C1", "note": "(stereo unspecified)", "inhibition": "61.6% (active)"}
{"molecule": "C/C(=N/NC(=O)CN1CCN(S(=O)(=O)c2ccc(Br)cc2)CC1)c1ccncc1", "inhibition": "6.8%"}
{"molecule": "CCOc1ccc(CCN2C(=S)N([C@@H](CC(C)C)CN3CCC[C@@H]3CN3C(=S)NC[C@@H]3Cc3ccc(O)cc3)C[C@@H]2CC(C)C)cc1", "inhibition": "17.1%"}
{"molecule": "Cc1ccc(S(=O)(=O)N2CCN(C(=O)CSc3cc(C)ccc3C)CC2)c(C)c1", "inhibition": "64.3% (active)"}
{"molecule": "CCOC(=O)C1=NN(c2ccc(Cl)cc2)/C(=C/C2=NCCc3cc(OC)c(OC)cc32)S1", "inhibition": "6.84%"}
{"molecule": "COc1cccc(NC(=O)Cn2cnc3sc(C)c(S(=O)(=O)N4CCN(C)CC4)c3c2=O)c1", "inhibition": "-9.02%"}
{"molecule": "Cc1ccn2c(=O)c(C(=O)NCCC3=CCCCC3)c(O)nc2c1", "inhibition": "-7.12%"}
{"molecule": "O=C(NCCN1C(=O)S/C(=C\\c2cccnc2)C1=O)c1ccc(S(=O)(=O)N2CCCC2)cc1", "inhibition": "-1.14%"}
{"molecule": "CCC(C(=O)NC1CCCCC1)N(C(=O)c1snc(C(N)=O)c1N)c1ccc(OC)cc1OC", "note": "(stereo unspecified)", "inhibition": "8.28%"}
{"molecule": "O=C(O)/C=C/C(=O)NNc1ccc([N+](=O)[O-])cc1", "inhibition": "-16.6%"}
{"molecule": "CC(C)CCNC(=O)CCNS(=O)(=O)c1ccc(Cl)cc1", "inhibition": "-4.48%"}
{"molecule": "CCN1CCN(C(=O)CSc2ccc(C)cc2)CC1", "inhibition": "70.3% (active)"}
{"molecule": "CCOc1ccc(CCN2C(=O)C(=O)N([C@@H](CC(C)C)CN3CCC[C@H]3CN3C(=O)C(=O)NC[C@@H]3Cc3ccccc3)C[C@@H]2CC(C)C)cc1", "inhibition": "-13.2%"}
{"molecule": "Cc1oc2nc(SCC(=O)NCc3cccnc3)nc(N)c2c1C", "inhibition": "-8.34%"}
{"molecule": "COc1ccc(C(C(=O)NC2CCCCC2)N(C(=O)c2snc(C(N)=O)c2N)c2ccccc2OC)cc1", "note": "(stereo unspecified)", "inhibition": "48.7% (active)"}
{"molecule": "CCCc1cc(=O)[nH]c(SCc2ccc(C#N)cc2)n1", "inhibition": "-20.6%"}
{"molecule": "COc1ccc(S(=O)(=O)N2CCOCC2)cc1C(=O)NC1CCCCC1", "inhibition": "3.75%"}
{"molecule": "CC(=O)NC12CC3CC(C1)CC(C(=O)N1CCN(C(=O)c4ccco4)CC1)(C3)C2", "inhibition": "1.98%"}
{"molecule": "C=CCOc1c(CNn2cn[nH]c2=S)cccc1OC", "inhibition": "-9.2%"}
